In PubChem BioAssay AID504332 (National Center for Advancing Translational Sciences (NCATS), 2011):
In all, about 350,000 compounds went through this assay and about 31,000 (8.9%) were called active. About 15% were inconclusive and are not listed. This is one part of a sample in which actives are shown more often than they occur. Calls follow the shape of the dose curve; as a rule, active = well fitted inhibition curve with a large enough effect; inconclusive = small, poorly fitted or top-dose-only effect; inactive = no such curve, though single readings can be large or run the other way.

Each compound was assayed against Histone-lysine N-methyltransferase EHMT2 (Homo sapiens) (UniProt Q96KQ7) (assay: qHTS Assay for Inhibitors of Histone Lysine Methyltransferase G9a). Settings: G9a H3K9 monomethylation, AlphaScreen, 2 h; series mostly up to 59 µM.
Procedure, shortened: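 Readings reflect AlphaScreen signal from monomethyl-H3K9 antibody detection. HMT at 20 nM; substrate b-H3K9 500 nM; cofactor SAM 20 uM; 2 h RT reaction; compounds tested as titrations in qHTS with 15 min preincubation.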
% is scaled to controls: 0 for no effect and ±100 for the full control effect; potency is read from the fitted curve at half-maximal effect.
Also: nearly all actives have a fitted effect of over 75% in size.

Sequence of Histone-lysine N-methyltransferase EHMT2 (Homo sapiens) (Q96KQ7 913-1193 limits assumed): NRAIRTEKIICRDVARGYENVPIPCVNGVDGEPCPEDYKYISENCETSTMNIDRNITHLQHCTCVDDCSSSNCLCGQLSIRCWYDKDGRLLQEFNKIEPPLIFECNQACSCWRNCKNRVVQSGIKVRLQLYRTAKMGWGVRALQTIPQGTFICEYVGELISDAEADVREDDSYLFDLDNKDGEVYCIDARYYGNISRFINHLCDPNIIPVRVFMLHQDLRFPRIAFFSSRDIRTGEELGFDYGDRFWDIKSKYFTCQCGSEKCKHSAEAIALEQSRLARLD

Potency, inactive:
COc1ccc(OC)c2[nH]c(=O)c(CCNC(=O)C(C)(C)C)cc12
COCCNCCOCCOc1cccc(OC)c1
O=C(Nc1ccc2c(c1)OCO2)c1cc(-c2cccc(Cl)c2)on1
COc1ccc(S(=O)(=O)N2CCN(c3ccc(F)cc3)CC2)cc1-c1noc(C)n1
Cc1ccc(OCCNC(=O)CCNS(=O)(=O)c2ccc(Br)cc2)cc1
CCN(CC)c1ccc2c(Nc3ccccc3)c(C=O)c(=O)oc2c1
COc1ccc(S(=O)(=O)n2nc(C)c(S(=O)(=O)N3CCCCCC3)c2C)cc1
CCOc1cc(/C=N/NC(=O)c2cc(-c3ccccc3)nc3ccccc23)ccc1O
O=C(CN1CCOCC1)Nc1ccc(NC(=O)CN2CCOCC2)c(Cl)c1
CCN(CC)CCCNC(=S)N(CCO)Cc1cc2cc3c(cc2[nH]c1=O)OCO3
O=C(CC1C(=O)NCCN1Cc1ccc(-c2ccccc2)cc1)NCC1CCOCC1 (centres undefined)
O=C(OCc1ccc([N+](=O)[O-])cc1)c1ccccn1
CC(C)Cn1c(=O)c2ccccc2n2c(CCC(=O)N3CCN(c4cccc(Cl)c4)CC3)nnc12
Cc1ccc(OCC(=O)OCc2cc(=O)n3nc(C4CC4)sc3n2)cc1C
C/C(=N\NC(=O)c1cccnc1)c1ccc(-c2ccccc2)cc1
CSCCC(NS(=O)(=O)c1ccccc1F)C(=O)N1CC=C(c2ccccc2)CC1 (centres undefined)
CCC(=O)Nc1sc(C(=O)N2CCCCC2)c(C)c1C#N
O=C(Cn1cnc2ccccc2c1=O)Nc1cccc(S(=O)(=O)N2CCCCC2)c1
O=C1CN(C(=O)COc2c(Cl)cccc2Cl)c2ccccc2N1
O=c1oc2c(CN3CCCCC3)c(O)ccc2c2c1CCCCC2
O=C(Nc1cc(S(=O)(=O)N2CCOCC2)ccc1OCC(F)(F)F)c1ccc(N2CCCC2=O)cc1
Cc1ccc(NC(=O)Cn2nnc3sc4c(c3c2=O)CCC(C)C4)cc1 (centres undefined)
O=C(Nc1nnc(S(=O)(=O)N2CCOCC2)s1)c1cccc(Br)c1
O=C1CCCc2cc(S(=O)(=O)N3CCCC(C(=O)NCc4ccccc4)C3)ccc2N1 (centres undefined)
O=C(NCCc1ccccc1)c1cnc2sc(N3CCCC3)nn2c1=O
COc1ccc(CN2CCN(Cc3cn(C)nc3-c3ccccc3)CC2CCO)c(C)c1C (centres undefined)
O=C(OCCN=C1NS(=O)(=O)c2ccccc21)c1cccc([N+](=O)[O-])c1
CCCCCn1c(=O)[nH]c2cc(C(=O)NCCN(C)CCCC)ccc2c1=O
O=C(Cc1ccc(Cl)cc1)NC(=S)Nc1ccccc1O
Cc1c(NC(=O)C(C)Oc2cccc(Cl)c2)c(=O)n(-c2ccccc2)n1C (centres undefined)
Cc1ccc(NC(=S)Nc2ccc(F)cc2)cc1
Cc1nn(CC(=O)O)c(=O)c2cc3cc(F)ccc3n12
NS(=O)(=O)c1ccc(CCNC(=O)CN2C(=O)c3ccccc3S2(=O)=O)cc1
CCc1ccc(NC(=O)NC(C)c2ccc3c(c2)OCO3)cc1 (centres undefined)
CN1CCN(C2(CNC(=O)COc3ccc(C(C)(C)C)cc3)CCCCC2)CC1
CCCCN(C)c1nnc(NC(=O)Nc2ccc(Br)c(C)c2)s1
COc1ccccc1C(=O)Nn1cnnc1
CC(NC(=O)c1ccc(N2CCNCC2)c([N+](=O)[O-])c1)C12CC3CC(CC(C3)C1)C2 (centres undefined)
COc1ccc(-c2nc(Cn3c(=O)cc(C)c4c(C)nn(-c5ccccc5)c43)c(C)o2)c(OC)c1
Cc1cccc(-n2cc(CN3CCN(C(=O)c4ncn[nH]4)CC3)c(-c3cccc(F)c3)n2)c1
C=C(C)COc1ccc(-c2ncncc2-c2ccc(OC)cc2)c(O)c1
Cc1cc(NC(=O)CSc2nnc(Nc3ccccc3F)s2)no1
O=C(COc1ccccc1Cl)Nc1ccc2nc(SCC(=O)N3CCCC3)sc2c1
CN(NS(=O)(=O)c1cccs1)c1ncc(C(F)(F)F)cc1Cl
COc1ccc2c(CNCCc3ccccc3C)c(C(=O)O)n(Cc3ccccc3C)c2c1
CCOc1cc(C(=O)O)ccc1OCCOc1ccccc1
O=C(COC(=O)c1cc([N+](=O)[O-])ccc1NCc1ccccc1)NC1CCCCC1
Cc1ccc(-c2cc(-c3coc4ccccc4c3=O)c3c(n2)-c2cc(Cl)ccc2OC3)cc1
COc1ccc(NC(=O)CSc2nc(N)c(-c3ccccc3)c(=O)[nH]2)cc1
O=C(c1cccs1)N1CCN(C(=O)N2CCOCC2)CC1
COc1ccccc1N1CCN(C(=O)C2Cc3ccccc3CN2C(=O)c2ccco2)CC1 (centres undefined)
Cc1ccc(C)c(N2C(=O)N(Cc3c(F)cccc3Cl)c3ccccc3S2(=O)=O)c1
CCOC(=O)c1ccc(NC(=S)Nc2cc(C)cc(C)n2)cc1
CCOc1cc(N2CCOCC2)c(OCC)cc1NC(=O)c1cc(C)nc2ccccc12
CCOc1ccccc1NC(=O)Cn1c(=O)n(Cc2ccco2)c(=O)c2sc3ccccc3c21
CC(NC(=O)c1cccc(S(=O)(=O)N2CCc3ccccc3C2)c1)c1ccco1 (centres undefined)
COc1cc(C(=O)NCCS(=O)(=O)N2CCN(c3ccccc3)CC2)cc(OC)c1OC
COc1cc(C(=O)NCc2cc3cc(Cl)ccc3n2C)cc(OC)c1OC
COc1ccc(C2CC(=O)NC(=O)C2)cc1
COc1ccnc2c1c(=O)n(Cc1cccc(F)c1)c(=O)n2C
O=C(NCc1ccccc1CN1CCCC1)c1cccc(S(=O)(=O)Nc2ccc(F)cc2)c1
CC(=O)N1CCOc2ccc(S(=O)(=O)N3CCC(C(=O)Nc4ccccc4F)CC3)cc21
Cc1nc2ccccn2c(=O)c1NC(=O)c1c(F)cccc1F

Potency, active:
C[N+]1(CC(O)COc2ccccc2)CCN(C(=O)c2ccc([N+](=O)[O-])cc2)CC1 (centres undefined) 6.31 µM
O=C(NN=C1CCC(=NNC(=O)c2cccnc2)CC1)c1cccnc1 17.8 µM
O=S(=O)(Oc1ccccc1C(=S)N1CCOCC1)c1ccc(Cl)cc1 31.6 µM
COc1ccc(Cl)cc1NC(=O)CN(C)Cc1ccc(OC)c(OC)c1 4.47 µM
O=C(CCN1c2ccccc2Sc2ccccc21)Nc1ccccc1 50.1 µM
Oc1ccc(N=Nc2nccs2)c(O)c1 44.7 µM
Cc1ccc(-c2nc(-c3cccnc3)sc2CC(=O)Nc2ccc(C)c(Cl)c2)cc1 8.91 µM
CS(=O)(=O)c1ccc2nc(NC(=O)CN3CCCCCC3)sc2c1 17.8 µM
CC(C(=O)Nc1ccc(O)c(C(=O)O)c1)N1C(=O)/C(=C/c2cccs2)SC1=S (centres undefined) 35.5 µM
O=C(CSc1ccc(-c2ccco2)nn1)NCc1ccc2c(c1)OCO2 31.6 µM
NC(=O)c1c(Nc2nc3c(F)cccc3s2)sc2c1CCCC2 2.82 µM
CN(Cc1ccccc1)Cc1ccccc1F 8.91 µM
COc1cccc(NC(=O)CN2CCN(CC(=O)Nc3ccccc3Cl)CC2)c1 35.5 µM
COc1ccc(C(C)=O)cc1COC(=O)Cn1cnc2ccccc2c1=O 50.1 µM
CCOc1cc(C(=S)N2CCOCC2)ccc1O 4.47 µM
O=C(CSC(=S)N1CCOCC1)c1ccccc1 7.08 µM
Cc1c2cnn(-c3ccccc3)c(=O)c2c(C)n1CCCC(=O)N1CCN(C)CC1 79.4 µM

activity, negative = inhibition, inactive:
COc1ccc([C@H]2CC(=O)C=C(c3ccc(OC(F)(F)F)cc3)C2)cc1OC -10% [at 2.33 µM]
Cc1cccc(-c2nc(Nc3ccc(O)cc3)c3ccccc3n2)c1 9.03% [at 12.7 µM]
C=CCNC(=O)CSc1nc2sc(C)c(C)c2c(=O)[nH]1 -15.5% [at 102 µM]
COc1ccc(NC(=O)Cn2c(-c3ccc(OC)cc3)cn(-c3ccc(C)cc3)c2=O)cc1 -31.1% [at 12.7 µM]
CCCCN(C(=O)c1ccc(S(=O)(=O)N2CCOCC2)cc1)C1CCS(=O)(=O)C1 (centres undefined) 4.15% [at 0.501 µM]
CN1CCN(S(=O)(=O)c2cccc(C(=O)O)c2)CC1 -49.6% [at 102 µM]
COc1ccc(OCCCC(=O)OC(C)C(=O)Nc2ccccc2[N+](=O)[O-])cc1 (centres undefined) -1.74% [at 2.33 µM]
CC(=O)Nc1ccc(S(=O)(=O)N2CCn3cccc3C2C)cc1 (centres undefined) -104% [at 12.7 µM]
O=C(COc1ccc(Cl)cc1)NC(=S)Nc1ccccc1N1CCOCC1 1.64% [at 102 µM]
CCCCn1nc(C(=O)Nc2cccc(C(=O)NC3CC3)c2)c2ccccc2c1=O 5.39% [at 2.33 µM]
O=C(Cc1ccc(Cl)cc1)NC1CCS(=O)(=O)C1 (centres undefined) 28.8% [at 102 µM]
O=C(Nc1ccccc1)Nc1ccccc1C(=O)NCc1ccco1 0.665% [at 12.7 µM]
COc1ccccc1C(CNC(=O)c1cccc(S(=O)(=O)Nc2ccc(F)cc2)c1)N(C)C (centres undefined) 17.4% [at 12.7 µM]
COc1ccc(-c2cc(C(=O)NCCCN3CCOCC3)no2)cc1 14.1% [at 102 µM]
